Data: publication PMC4336329 (PLoS ONE, 2015)
In all, about 310,000 compounds went through this assay and about 14,000 (4.5%) showed an effect of 50% or more. Effects have a minus sign here. Many of the other results were omitted from the sample, so strong results are more common in it than they were.

Biological target: human ether-à-go-go-related gene (hERG) potassium channel (human, UniProt Q12809)
Assay: primary screen, population patch clamp on CHO cells stably expressing hERG; higher = less effect of the substance
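Note: peak tail current of the secondary pulse compared with the same well before compound.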

human ether-à-go-go-related gene (hERG) potassium channel, sequence (Q12809 whole entry, looked up): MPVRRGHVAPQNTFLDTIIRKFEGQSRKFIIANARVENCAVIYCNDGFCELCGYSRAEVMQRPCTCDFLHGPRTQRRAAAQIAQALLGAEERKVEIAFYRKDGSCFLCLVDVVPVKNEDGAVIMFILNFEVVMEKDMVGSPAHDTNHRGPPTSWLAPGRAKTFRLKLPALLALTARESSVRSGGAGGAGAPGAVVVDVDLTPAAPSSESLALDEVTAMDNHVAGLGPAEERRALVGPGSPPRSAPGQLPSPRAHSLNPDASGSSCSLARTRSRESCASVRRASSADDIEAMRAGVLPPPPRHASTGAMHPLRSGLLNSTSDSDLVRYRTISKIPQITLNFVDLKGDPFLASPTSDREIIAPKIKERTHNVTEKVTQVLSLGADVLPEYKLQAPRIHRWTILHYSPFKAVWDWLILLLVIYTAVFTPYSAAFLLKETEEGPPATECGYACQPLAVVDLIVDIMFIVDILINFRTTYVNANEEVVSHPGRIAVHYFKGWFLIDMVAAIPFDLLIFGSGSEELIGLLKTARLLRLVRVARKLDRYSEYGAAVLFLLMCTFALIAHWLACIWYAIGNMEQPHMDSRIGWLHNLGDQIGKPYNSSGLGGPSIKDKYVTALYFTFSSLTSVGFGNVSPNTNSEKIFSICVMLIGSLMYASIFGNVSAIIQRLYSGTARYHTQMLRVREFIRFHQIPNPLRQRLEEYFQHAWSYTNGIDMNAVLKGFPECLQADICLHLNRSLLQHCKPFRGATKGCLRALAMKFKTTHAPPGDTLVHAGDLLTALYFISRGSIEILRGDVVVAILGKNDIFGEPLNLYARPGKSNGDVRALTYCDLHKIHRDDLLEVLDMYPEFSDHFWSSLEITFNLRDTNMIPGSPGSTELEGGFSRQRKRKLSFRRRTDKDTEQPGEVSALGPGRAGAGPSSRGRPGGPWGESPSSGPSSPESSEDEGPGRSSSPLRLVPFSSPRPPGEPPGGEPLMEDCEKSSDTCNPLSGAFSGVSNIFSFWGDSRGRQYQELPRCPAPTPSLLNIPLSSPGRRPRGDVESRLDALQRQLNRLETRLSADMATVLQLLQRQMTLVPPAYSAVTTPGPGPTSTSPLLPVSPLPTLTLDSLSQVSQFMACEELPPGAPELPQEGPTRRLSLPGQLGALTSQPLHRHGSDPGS

Row | SMILES | hERG current change (%, negative = inhibition) at 10uM [%]
1 | C/C=C/c1cc(CN2CCN(c3ccccc3)CC2)c(O)c(OC)c1 | -32
2 | CCOc1nc(N2CCCCC2)nc(-n2cc(-c3ccccc3)nn2)n1 | 8.93
3 | C=C(C)COc1ccc(-c2[nH]ncc2Oc2ccc(OC)cc2)c(O)c1 | -14.9
4 | CC(C)(CNc1ccc([N+](=O)[O-])cc1Cl)CNS(C)(=O)=O | -1.02
5 | O=C(c1cccs1)N1CCN(c2nnc(-c3ccccc3)c3ccccc23)CC1 | -76.5
6 | Cc1ccc(N(C)C(=O)C2CCCN2S(=O)(=O)c2ccc3c(c2)n(C)c(=O)c(=O)n3C)cc1 (centres unmarked) | -2.28
7 | Cn1c(=Nc2ccc(N3CCOCC3)cc2)ccc2ccccc21 | -47.5
8 | CCN(CC)CCn1c(=N)n(CCO)c2ccccc21 | 5.99
9 | CS(=O)(=O)Nc1ccc(C(=O)N2CCCC2)cc1 | -7.75
10 | Cc1ccc(Sc2cc(C(=O)NCCCN(C)C)c3ccccc3n2)cc1 | -56.5
11 | Cc1cccc(C(=O)N2CCC(=O)N(C(COCc3ccc(Cl)cc3)Cc3ccccc3)CC2)c1 (centres unmarked) | -25.7
12 | O=C1N(Cc2cccc(Cl)c2)C[C@@H]2C[C@@H](c3cccn3-c3cccnc3)N3CCC[C@@]123 | -35.7
13 | COc1ccc(C(=O)NCCCN2CCOCC2)cc1 | -1.82
14 | N#Cc1ccc(CSc2nnc(COc3ccccc3)n2-c2ccccc2)cc1 | -52.3
15 | CCCCCC(O)CCC(=O)NNC1=CC(=O)CC(C)(C)C1 (centres unmarked) | 13.9
16 | CC1CCCN(CCOCCOc2ccc(Cl)cc2Br)C1.O=C(O)C(=O)O (centres unmarked) | -61.1
17 | Fc1cccc(Cl)c1Cn1nnc(-c2ccc(N3CCOCC3)cc2)n1 | 8.99
18 | Cc1n[nH]c(=S)n1/N=C/c1ccc(OCc2ccc(Cl)cc2Cl)cc1 | 11.1
19 | CCNc1nc(NC(C)C)nc(N2CC(=O)N(CC(=O)OCC)C2=N)n1 | -13.9
20 | Cc1ccc2c(c1)COc1c3ccc(C(=O)NCC4CC4)cc3nn1-2 | -6.56
21 | O=C(CCc1nnc2ccc(N3CCC4(CC3)OCCO4)nn12)Nc1ccc(F)cc1 | -40.2
22 | Cc1ccc(S(=O)(=O)c2cc3c(=O)n4ccccc4nc3n(CCCN3CCOCC3)c2=N)cc1C | -36.8

Row | SMILES | hERG current change (%, negative = inhibition) at 10uM [%]
23 | C/C(=N\OCC(=O)Nn1c(C)nc2ccccc2c1=O)c1ccccc1 | -13.8
24 | O=C1O/C(=C\c2ccccc2)c2ccccc21 | -57.8
25 | O=C(NC(=S)N1CCCCC1c1cccnc1)c1ccc(F)cc1 (centres unmarked) | 5.06
26 | Cc1ccc(Cc2cnc(N3C(=N)SC(c4ccccc4)C3=O)s2)cc1 (centres unmarked) | 3.87
27 | Cc1ccc2c(c1)c1nc3ccccc3nc1n2C | 21.3
28 | O=c1ccnc(SCCc2ccc([N+](=O)[O-])cc2)[nH]1 | -34
29 | Cc1[nH]c2ccccc2c1C(=O)COC(=O)C(C)C | -6.03
30 | CCCN1Cc2cccc(C(=O)NC(CC(=O)OCC)c3ccc(C)cc3)c2C1=O (centres unmarked) | -81.7
31 | OCCNc1nc(C2CC2)nc2c1nnn2Cc1ccccc1Cl | -0.392
32 | Cc1nc2ncnn2c(N2CCC(C(=O)NC3CCCC3)CC2)c1Cc1ccccc1 | -57.4
33 | Cc1ccc(S(=O)(=O)N2CCC(C(=O)OC(C)C(=O)NC3CCCCC3C)CC2)cc1C (centres unmarked) | -25.4
34 | CN(C)CCCNC(=O)N1c2ccccc2Sc2ccccc21 | 1.39
35 | O=C(C1CCN(Cc2ccc(F)cc2)CC1)N1CCN(C/C=C/c2ccccc2)CC1.O=C(O)C(=O)O | -63.6
36 | Cc1cc(C)c2c(CN3CCN(Cc4ccc5c(c4)OCO5)CC3)cc(=O)oc2c1C | -45.8
37 | C/C(=N\NC(=O)c1c[nH]c2ccccc12)c1ccc2c(c1)OCO2 | 1.64
38 | CCCCc1ccc(NC(=O)CSc2nc(=O)n(CCN(C)C)c3c2CCC3)cc1 | -56.4
39 | O=C(CN1CCN(c2ccccc2)CC1)c1c[nH]c2ccccc12 | -0.617
40 | CCC(=O)N1c2ccc(S(=O)(=O)NCCc3ccc(OC)c(OC)c3)cc2CC1C (centres unmarked) | 10.3
41 | CCC(=O)n1nc(-c2ccco2)nc1N | 10.8
42 | O=C(Nc1ccc(C(=O)NCCCN2CCN(c3ccccc3)CC2)cc1)C1=CSCCO1 | -38.2
43 | CC(=O)Oc1ccc(C(=O)Nc2ccccc2C(=O)Nc2cccc(C(=O)O)c2)cc1 | 13
44 | COc1ccc(NS(=O)(=O)c2ccc(C)c(C(=O)NC3CCN(Cc4ccccc4)CC3)c2)cc1 | -51.1

Row | SMILES | hERG current change (%, negative = inhibition) at 10uM [%]
45 | CCOc1ccc(N2C(=O)CC(Sc3nc(-c4cccs4)cc(C(F)(F)F)c3C#N)C2=O)cc1 (centres unmarked) | 10.2
46 | Brc1ccc(OCCCCCN2CCOCC2)cc1.O=C(O)C(=O)O | -63.8
47 | COc1ccccc1N1CCN(C2CCN(C3CCC(c4ccccc4)CC3)CC2)CC1.O=C(O)C(=O)O (centres unmarked) | -74.1
48 | O=C(COC(=O)c1cc(Cl)ccc1O)NCCNC(=O)COC(=O)c1cc(Cl)ccc1O | 21.4
49 | CN1CCN(CCCOc2ccc(-c3ccccc3)cc2)CC1.Cl | -69.1
50 | O=C(Nc1ccnn1C1CCN(C2CCC2)CC1)c1ccccc1 | -0.539
51 | O=C(Nc1ccc(N2CCN(C(=O)c3ccccc3)CC2)c(Cl)c1)c1ncn[nH]1 | -5.79
52 | CC(C)CCn1c(Sc2nc3ccccc3o2)nc2c1c(=O)[nH]c(=O)n2C | -20.8
53 | COc1ccc(N2CCN(C(=O)CCC(=O)N3CCOc4ccc(C)cc43)CC2)cc1 | -42.7
54 | CCc1cc(=O)oc2cc(C)cc(OCC(=O)NCc3ccccn3)c12 | -40
55 | COc1ccc(C(=O)Nc2ccc(Cl)cc2C(=O)NCCN2CCOCC2)cc1 | -12.3
56 | c1ccc(CN2CCC(Nc3nc(-c4cccs4)nc4ccccc34)CC2)cc1 | -59.9
57 | Cc1ccc(S(=O)(=O)CCC(=O)N2CCc3ccccc32)cc1 | -16
58 | CCOC(=O)Cn1c(-c2ccccc2)ccc(C#N)c1=O | 8.28
59 | O=C(Nc1c2c(nn1-c1ccccc1)CS(=O)C2)c1ccc(Br)o1 (centres unmarked) | 1.07
60 | CN1CCN(/N=C/c2ccc(-c3ccc([N+](=O)[O-])cc3Cl)o2)CC1 | -46.2
61 | CCN1CCN(Cc2ccccc2NC(=O)Nc2ccc(C)cc2)CC1 | -0.992
62 | CC1(CCc2ccc3c(c2)OCO3)NCCc2c1[nH]c1ccccc21.Cl (centres unmarked) | -85.8
63 | Cc1cccc(OCC(=O)Nc2ccc(C(=O)NCc3cccnc3)cc2)c1 | -0.608
64 | O=C1CCC([N+](=O)[O-])C(C2CC=CCC2)N1 (centres unmarked) | 4.76
65 | COc1ccc(CN(C(=O)CN2C(=O)NC3(CCC(C)CC3)C2=O)C(C)Cc2cccs2)cc1 (centres unmarked) | -68.7
